This is part of a sample that, as a whole, favours compounds with a hit. Of some 83,000 tested, about 20% had one in any assay.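 96-well plates, one dose, 48 hours. Percent growth reported; active if below 10.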 Values without a mark were called inactive. Activity calls are given as the source filed them.
Columns and labels:
Assay in all cases: NCI-60 one-dose screen, 48 h (100 = growth as untreated, 0 = no growth, -100 = all killed)
Settings in all cases: 10 µM unless noted
DU-145 prostate = system: DU-145 prostate
K-562 leukemia = system: K-562 leukemia
MALME-3M melanoma = system: MALME-3M melanoma
MDA-MB-231 breast = system: MDA-MB-231 breast
RXF 393 renal = system: RXF 393 renal
SF-268 CNS = system: SF-268 CNS
SF-295 CNS = system: SF-295 CNS
SF-539 CNS = system: SF-539 CNS
UACC-257 melanoma = system: UACC-257 melanoma
M14 melanoma = system: M14 melanoma
HCT-15 colon = system: HCT-15 colon
HT29 colon = system: HT29 colon
SNB-75 CNS = system: SNB-75 CNS
SNB-19 CNS = system: SNB-19 CNS
U251 CNS = system: U251 CNS
SK-MEL-5 melanoma = system: SK-MEL-5 melanoma
UACC-62 melanoma = system: UACC-62 melanoma
LOX IMVI melanoma = system: LOX IMVI melanoma
SK-MEL-28 melanoma = system: SK-MEL-28 melanoma
PC-3 prostate = system: PC-3 prostate

| SMILES | growth (DU-145 prostate) | growth (K-562 leukemia) | growth (MALME-3M melanoma) | growth (MDA-MB-231 breast) | growth (RXF 393 renal) | growth (SF-268 CNS) | growth (SF-295 CNS) | growth (SF-539 CNS) | growth (UACC-257 melanoma) | growth (M14 melanoma) | growth (HCT-15 colon) | growth (HT29 colon) | growth (SNB-75 CNS) | growth (SNB-19 CNS) | growth (U251 CNS) | growth (SK-MEL-5 melanoma) | growth (UACC-62 melanoma) | growth (LOX IMVI melanoma) | growth (SK-MEL-28 melanoma) | growth (PC-3 prostate) [%] |
| --- | --- | --- | --- | --- | --- | --- | --- | --- | --- | --- | --- | --- | --- | --- | --- | --- | --- | --- | --- | --- |
| C=C(C)[C@@H]1CC[C@]2(COC(=O)c3cccnc3)CC[C@]3(C)[C@H](CC[C@@H]4[C@@]5(C)CCCN(C(=O)c6cccnc6)C(C)(C)[C@@H]5CC[C@]43C)[C@@H]12 | 44% | 13.7% | 69.1% | 52.7% | 56.1% | 45.5% | 40.9% | 46.4% | 19.9% | 41.5% | 24.9% | 32.3% | 53.3% | 47.1% | 25.6% | 2.5% (active) | 28.4% | 21.3% | 51.3% | – |
| COc1ccc(N2C(=O)/C(=C/C(Cl)=C/c3ccc([N+](=O)[O-])cc3)SC2=S)cc1 | 5.02% (active) | 0.935% (active) | 26.4% | 7.73% (active) | -77.9% (active) | 12.3% | -32.1% (active) | -22.8% (active) | 48.2% | 12.3% | -24.1% (active) | -20.9% (active) | -33.8% (active) | 2.68% (active) | -83.1% (active) | 29.3% | -25.2% (active) | -86.2% (active) | 13.7% | – |
| COc1ccc(/C=C\c2cc(OC)c(OC)c(OC)c2)cc1OCC(=O)Nc1nc2ccccc2s1 | -27.3% (active) | 15.6% | 49.7% | 21.8% | 20.6% | 24.1% | 9.97% (active) | 11.8% | 54.4% | 27.6% | 23% | 1.98% (active) | 30.3% | 43.8% | 13.9% | -64% (active) | 28% | 11.5% | 65.4% | – |
| Clc1ccc2c(NCCCn3cnc4c(N5CCCC5)nc(Cl)nc43)ccnc2c1 | 106% | 90.4% | 101% | 89.8% | 123% | 94.4% | 101% | 99.1% | 102% | 93.9% | 95.5% | 100% | 86.3% | 103% | 99.8% | – | 101% | – | 107% | 91.9 |
| O=C(/C=C/c1ccco1)Nc1ncc(Cc2ccc(F)cc2)s1 | 19% | 10.8% | 59% | 45.5% | 12.7% | 54.9% | 11.7% | -21.3% (active) | 45.2% | 16.7% | 15.3% | 7.2% (active) | 19.9% | 48% | 22.6% | 25.9% | 16.8% | 28.9% | 48% | – |
| COc1cc2c(c(OC)c1OC)CCC(c1cccc(C(=O)Nc3ccc([N+](=O)[O-])cc3)c1)O2 (stereo not given) | 57% | 21.8% | 68.3% | 37.1% | 69.8% | 59.3% | 39.8% | 76.2% | 50.9% | 30.7% | 54.5% | 64% | 66.7% | 56.7% | 57.7% | 15.4% | 31.4% | 52.9% | 61.9% | – |
| CCCCCCCCNC(=O)[C@@H](N)CSCOC(C)=O | 87.6% | 71.8% | 114% | 91.9% | 124% | -31.5% (active) | 102% | 79.9% | 110% | 34.2% | 99.5% | 89.4% | -17.3% (active) | 90.8% | 102% | 48.7% | 70% | 44.4% | 99.6% | – |
| CN1CCN(Cc2ccc(NC(=O)c3cncc(C#Cc4c(N)ncc5cc(F)ccc45)c3)cc2C(F)(F)F)CC1 | -88% (active) | -50% (active) | -75.3% (active) | -90.4% (active) | -59.9% (active) | 38.6% | 59.5% | 9.53% (active) | 41.5% | -75.8% (active) | -91.7% (active) | -74.8% (active) | 45.1% | -94.9% (active) | -97.5% (active) | – | 29.4% | – | -41.9% (active) | 37.9 |
| Cn1cc(-c2ccc3occ(-c4cccc(-c5ccncc5)c4)c3n2)cn1 | 26.9% | 8.55% (active) | 21.2% | 35.4% | 4.67% (active) | 28.5% | 1.64% (active) | -23% (active) | 40.9% | 1.71% (active) | 5.33% (active) | 7.76% (active) | -12.8% (active) | 29.4% | 25.4% | -46.4% (active) | -15.7% (active) | 14.9% | 30.6% | – |
| Cc1ccc(C(=O)Nc2ccc(CN3CCN(C)CC3)c(C(F)(F)F)c2)cc1C#Cc1cnc(N)c2ccccc12 | -89.3% (active) | -23.5% (active) | -59.9% (active) | -63.4% (active) | -75.5% (active) | 1.65% (active) | -35.9% (active) | -84.8% (active) | -50.3% (active) | -76.7% (active) | -69.2% (active) | -12.8% (active) | -70.4% (active) | -66.1% (active) | -70.5% (active) | -85.4% (active) | 4.11% (active) | -94.5% (active) | -86% (active) | – |
| Cn1cc(-c2nc(-c3c[nH]c4ccncc34)cs2)c2cc(F)ccc21 | -98.1% (active) | -53.6% (active) | -88.9% (active) | -90.7% (active) | -94.7% (active) | -80.1% (active) | -85.9% (active) | -97.1% (active) | -73.1% (active) | -87.3% (active) | -81.8% (active) | -80.4% (active) | -95% (active) | -80.3% (active) | -89.1% (active) | -97.9% (active) | -85.7% (active) | -94.5% (active) | -95.1% (active) | – |
| CCN(CC)CCCNc1cc(OC)cc2cccnc12 | 105% | 81.4% | 133% | 89.5% | 96.5% | 96.5% | 105% | 101% | 107% | 127% | 99.7% | 91.6% | 111% | 109% | 94.8% | – | 110% | – | 126% | 93.8 |
| O=C1C=CC2(O)OC(c3ccccc3)CC(=O)C2=C1O (stereo not given) | 15.7% | 72.6% | 95.7% | 73.2% | 94% | 40.4% | 107% | 86.1% | 87.9% | 90.3% | 64.9% | 108% | 92% | 87.8% | 74.9% | 89.8% | 80.7% | 77% | 95.7% | – |
| COc1ccc(C2=NN(C=O)C(c3ccc(Oc4nc5c(c(=O)n(C)c(=O)n5C)n4C)c(OC)c3)C2)cc1 (stereo not given) | 60.9% | 89.9% | 102% | 77.6% | 110% | 57.8% | 75.5% | 110% | -10.3% (active) | 68.9% | 88.9% | 71.8% | 94.1% | 69.1% | – | 59.8% | 88.5% | 68.2% | 97.8% | 78.4 |
| Cc1nc2ccccc2c(/C=C/c2ccc(Br)cc2)c1C(=O)/C=C/c1ccccc1 | -3.75% (active) | 7.54% (active) | -28.4% (active) | 11.9% | -71.3% (active) | 51.9% | 4.22% (active) | -62.7% (active) | -4.07% (active) | 6.49% (active) | -27.3% (active) | -15.1% (active) | 51.3% | -11.6% (active) | – | 6.82% (active) | -5.46% (active) | -89.6% (active) | 3.46% (active) | – |
| O=C(Cn1cc(CSc2nc3ccccc3o2)nn1)Nc1ccc([N+](=O)[O-])cc1 | 108% | 92.6% | 104% | 91.5% | 108% | 91.8% | 102% | 101% | 110% | 96.2% | 106% | 93.9% | 79.4% | 96.3% | – | 99.1% | 68.5% | 94.5% | 105% | 92 |
